# Source: PubChem BioAssay AID1847 (The Scripps Research Institute Molecular Screening Center, 2009)
# In all, about 2,300 compounds went through this assay and about 1,100 (48%) were called active. The set was probably picked from earlier hits. Not all results are given here. Values without a mark were called inactive.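 The calls were made as follows: active = inhibition above the mean inhibition of all tested sample wells plus 3 SD (cut at about 10% in these data); inactive = the rest.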
# Biological target: Luciferin 4-monooxygenase (Photinus pyralis) (UniProt P08659)
# Test: native FLuc enzyme inhibition – biochemical, luminescence, triplicate, artefact control for HSP90 inhibitor project, confirmation (AID 1847);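 also: 0% = DMSO with luciferase and 100% = wells lacking luciferase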
# Conditions: purified native firefly luciferase, at 5.9 µM, active compounds read high
# Chain of Luciferin 4-monooxygenase (Photinus pyralis) (P08659 whole entry, looked up): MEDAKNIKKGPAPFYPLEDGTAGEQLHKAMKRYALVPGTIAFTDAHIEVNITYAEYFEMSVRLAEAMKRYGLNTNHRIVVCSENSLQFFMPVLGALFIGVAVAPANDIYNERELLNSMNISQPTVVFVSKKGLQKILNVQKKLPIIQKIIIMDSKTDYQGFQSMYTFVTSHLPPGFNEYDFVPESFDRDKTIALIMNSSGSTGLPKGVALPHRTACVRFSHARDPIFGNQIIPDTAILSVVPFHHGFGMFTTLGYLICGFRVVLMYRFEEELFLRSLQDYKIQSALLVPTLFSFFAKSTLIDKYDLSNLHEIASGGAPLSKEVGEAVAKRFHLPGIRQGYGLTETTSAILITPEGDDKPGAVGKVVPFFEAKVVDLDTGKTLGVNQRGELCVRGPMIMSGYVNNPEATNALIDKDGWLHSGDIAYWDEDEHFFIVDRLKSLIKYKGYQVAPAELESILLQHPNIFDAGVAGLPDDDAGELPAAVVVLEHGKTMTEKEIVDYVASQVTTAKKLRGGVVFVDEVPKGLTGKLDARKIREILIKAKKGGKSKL
row,SMILES,inhibition
1,COc1cccc(-c2nc3ccc(N4CCN(C)CC4)cc3[nH]2)c1,38.9% (active)
2,O=c1c2ccccc2nc(/C=C/c2ccco2)n1-c1ccccc1O,4.47%
